From PubChem BioAssay AID618 (Sanford-Burnham Center for Chemical Genomics, 2007) come the findings set out here.

Hit rate of the full screen: of about 87,000 compounds, about 540 (0.62%) were called active. A call without a number means that no potency is given here. The rule behind the calls is not given here. This excerpt belongs to a sample that is enriched for actives. Potency and affinity values are given separately.

A short description of the test: inhibitors of MT1-MMP promoter transcription, cell-based, luciferase reporter, luminescence (AID 618).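 Note: actives suppress MT1-MMP promoter-driven transcription so potencies describe inhibitors.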 Conditions: MT1-MMP promoter luciferase reporter cells. In general terms: A reporter such as luciferase makes a cellular process visible.
With `CCc1ccc2oc(-c3cccc(NC(=O)c4cccnc4)c3)nc2c1`, the compound was classed as inactive.
The entry for `O=c1[nH]c(CN2CCN(c3ccc([N+](=O)[O-])cc3)CC2)nc2ccsc12` is “inactive”; for `COc1ccc(C(=O)c2ccccc2)c(O)c1` it is “inactive”; for `O=C(O)c1cnn(-c2ccccc2)c1-n1cccc1` it is “inactive”.
Consider `CCN(CC)c1ccc2cc(-c3nc4ccccc4n3C)c(=O)oc2c1`, for which the compound was called inactive.
For `COC(=O)CSc1nc2ccc(C)cc2[nH]1` the value was “inactive”; for `COC(=O)c1ccc(Oc2cc(C)nc(SC)n2)cc1`, “inactive”; for `COC(=O)C(Cc1cnc(Cl)s1)(C(=O)OC)c1ccc([N+](=O)[O-])cc1`, “inactive”.
For `Cc1nc(Cl)sc1C(=O)O` the value was “inactive”.
For `COc1ccc(C2CC(=O)n3c(nc4ccccc43)S2)cc1OC` (stereo unspecified) the value was “inactive”; for `COCCn1c(C)cc(C(=O)COc2nc3ccccc3nc2C)c1C`, “inactive”.
In the case of `O=c1[nH]nc(Cc2ccc(Cl)cc2)c2ccccc12`, the call was inactive.
In the case of `Cc1ccc2c(c1)C(N1CCCC1=O)CC(c1ccco1)N2` (stereo unspecified), the compound was classed as active.
The entry for `COc1ccc(CNC(=O)Nc2ccc(C)cc2)cc1` is “inactive”.
Consider `CC(=O)NCCSCCNC(C)=O`, for which the outcome was inactive.
The entry for `c1ccc2sc(-c3ccc4c(c3)OCO4)nc2c1` is “inactive”; for `Cc1cc(/C=c2/sc3nc4ccccc4n3c2=O)c(C)n1-c1ccccn1` it is “active”; for `Cc1csc(-c2coc3cc(O)cc(C)c3c2=O)n1` it is “inactive”.
The entry for `Cc1ccc(-c2noc(-c3cccs3)n2)cc1` is “inactive”; for `Cc1ccc2nc(-c3cccnc3)oc2c1` it is “inactive”; for `COc1cccc(CSc2nc3sc(C)c(C)c3c(=O)n2Cc2ccco2)c1` it is “inactive”.
In the case of `O=C(OCn1ncc(Br)c(Br)c1=O)c1ccccc1Cl`, the call was inactive.
The entry for `CC1=[N+]([O-])C(N2CCOCC2)C(O)(c2ccccc2)C1` (stereo unspecified) is “inactive”; for `CCCCN1Cc2cc(C(=O)c3cc(F)ccc3O)cnc2NC1=O` it is “inactive”.
Regarding `CCN1CCN(/C=N/c2nc(C)cs2)CC1`, the compound was called inactive.
For `COc1ccc(OC)c(NC(=O)C2CCCNC2=O)c1` (stereo unspecified) the value was “inactive”; for `Cc1cc(NC(=O)c2ccccc2)sc1C`, “inactive”.
As to `COc1cc(C(=O)N2CCN(c3cc(Cl)ccc3Cl)CC2)cc(OC)c1OC`, the outcome was active.
For `COC(=O)c1ccc(OC(=O)c2ccco2)cc1` the value was “inactive”.
For `c1ccc(OCCSc2nnnn2-c2ccccc2)cc1` the value was “inactive”.
For `CC(C)C(NS(=O)(=O)c1ccc(Br)s1)C(=O)O` (stereo unspecified) the value was “inactive”; for `CCOC(=O)C(C)Oc1cccc2c(=O)n(CC(=O)N3CCc4ccccc43)ccc12` (stereo unspecified), “inactive”.
As to `CCCCOc1ccc(Br)cc1/C(C)=N/NC1=NCCN1`, the result was inactive.
As for `CCOc1ccc(C(=O)Nc2cccc(C)n2)cc1`, the result was active.
`COc1ccc(Cn2c3nc4ccccc4nc3c3c(=O)n(Cc4ccco4)c(C)nc32)cc1`: the result was inactive.
The entry for `O=C1/C(=C/c2ccccc2)CCCc2ccccc21` is “inactive”; for `COc1cccc(CNC(=O)c2cc3ccccn3n2)c1` it is “inactive”; for `CCN(CC)CCOC(=O)c1cccc(Cl)c1` it is “inactive”.
For `COc1ccc(Cl)cc1NS(=O)(=O)c1ccc(S(=O)(=O)N2CCCC2)cc1` the value was “inactive”; for `CCCCn1c(SCC(=O)N2CCOCC2)nnc1-c1cccs1`, “inactive”; for `COc1ccc(NC(=O)/C(Cl)=C(/Cl)S(=O)(=O)Cc2ccccc2)cn1`, “active”.
For `Cn1c(NC(=O)CC(C)(C)C)cc(=O)n(C)c1=O` the value was “inactive”; for `Cc1nc2ccc(N)cc2s1`, “inactive”.
Regarding `COc1ccc(NS(=O)(=O)Cc2ccccc2Cl)cn1`, the call was inactive.
The entry for `Nc1ccc(O)c(-c2nc3ccccc3s2)c1` is “inactive”.
For `CSc1cc(-c2ccccc2)n(Cc2ccc(Cl)cc2Cl)c(=O)c1C#N` the value was “inactive”; for `Cc1ccc(-c2cn3nc(C)c(C)nc3n2)cc1`, “active”; for `COc1ccc(C(=O)Nn2c(SCC(=O)c3ccccc3)nc3ccccc3c2=O)cc1`, “inactive”.
For `O=C(Nc1nc(-c2ccc3c(c2)OCO3)cs1)C1COc2ccccc2O1` (stereo unspecified) the value was “inactive”; for `O=S(=O)(c1ccc2c(c1)OCCO2)N1CCN(c2nc3ccccc3s2)CC1`, “inactive”; for `COc1ccc(-c2nsc3c(N4CCN(S(=O)(=O)c5ccccc5)CC4)ncnc23)cc1`, “inactive”.
Take `Clc1ccc(-c2nnc(NC3=NCCCCC3)o2)cc1`: the outcome was active.
For `Cc1cc(C(=O)COC(=O)c2n[nH]c3ccccc23)c(C)n1CC1CCCO1` (stereo unspecified) the value was “inactive”; for `Cc1nc(-c2ccc(NC(=O)c3cccs3)cc2)cs1`, “active”.
For `CCCNc1cc(C)oc(=O)c1C(=O)CCC` the value was “inactive”; for `CCOC(=O)c1cccc(NC(=O)c2cccnc2)c1`, “inactive”.
For `Cc1ccc2nc(-c3cccc(-c4nc5ccc(C)cc5o4)n3)oc2c1` the value was “inactive”; for `CCOC(=O)c1c(C)sc2c1N(C(C)=O)c1cc(Cl)ccc1S2`, “inactive”.
Turning to `CCCCCn1c(N)c(-c2nc3ccccc3s2)c2c([N+](=O)[O-])nn(C)c(=O)c21`, the compound was called inactive.
The entry for `COc1cc2c(cc1NC(=O)CN1C(=O)NC3(CCc4ccccc43)C1=O)oc1ccccc12` (stereo unspecified) is “inactive”; for `O=C(N/N=C/C=C/c1ccccc1)c1ccccc1Br` it is “inactive”.
The entry for `Cc1ccc(C)c(C(=O)CC2(O)C(=O)Nc3ccccc32)c1` (stereo unspecified) is “inactive”; for `Fc1ccc(-c2nnc(-c3ccc(Cl)cc3)o2)cc1` it is “inactive”.
For `O=C(O)CSCC(=O)Nc1ccccc1` the value was “inactive”; for `COc1ccc(Nc2nc(C)c3ccccc3n2)cc1`, “inactive”; for `C/C(=C\C(=O)c1cccnc1)Nc1ccc(C(=O)O)cc1`, “inactive”.
`COC(=O)CCn1nnc(-c2cccs2)n1`: the call was inactive.
The entry for `CCCC(=O)Nc1cnc(NC(=O)c2cccc(F)c2)cc1C` is “inactive”.
The entry for `CCC(=O)Nc1ccc2oc(-c3cccc(C)c3)nc2c1` is “active”.
As for `CC(C)(/C=N/O)/[N+]([O-])=C/c1ccco1`, the result was inactive.
For `CCCS(=O)(=O)C(=C(Nc1ccc(OC)cc1)Nc1ccc(OC)cc1)S(=O)(=O)CCC` the value was “inactive”.
For `CC(=O)C1=C(O)C(=O)N(Cc2ccccc2)C1c1cccs1` (stereo unspecified) the value was “inactive”.
For `Cc1cc(C)n(-c2ccc(C(=O)Nc3nc4ccccc4s3)cc2)n1` the value was “inactive”; for `CCOc1ccc(NC(=O)CSc2nnc(Cn3c(=O)sc4ccccc43)n2C)cc1`, “inactive”; for `Cc1ccc(O)c(N=CC2=C(O)c3ccccc3C2=O)c1`, “inactive”.
On to `Nc1nonc1C(=O)NCCNCc1cc(Br)ccc1OCc1ccccc1F`, for which the outcome was active.
For `O=C1CCC(=O)N1CCCCCc1nc(-c2ccccc2)no1` the value was “inactive”; for `COc1cccc(-c2cn3nc4c(nc3n2)CCCC4)c1`, “active”.
The entry for `c1ccc(C2CC(c3ccccc3)n3ncnc3N2)cc1` (stereo unspecified) is “inactive”.
The entry for `CC1=CC(C)(C)N(C(=O)c2ccccc2)c2ccc(C)cc21` is “inactive”; for `COc1cccc(CNc2ccc(F)c(Cl)c2)c1OC` it is “inactive”.
